This is an account of results in ChEMBL document CHEMBL1157539, “Thousands of chemical starting points for antimalarial lead identification” (Nature, 2010).

By Inhibition is commonly meant the share of the control response that was lost under treatment.

For the assay, the system named is Plasmodium falciparum. As to the kind of experiment: GSK_TCMDC: Inhibition of Plasmodium falciparum 3D7 in whole red blood cells, using parasite LDH activity as an index of growth. Test compounds present at 2uM. The assay is classed as functional.
Regarding `COc1ccc(NC(=O)/C=C/c2ccccc2Cl)cc1OCCN1CCN(c2ccncc2)CC1`, the Inhibition worked out at 100%.
As for `Cc1cccc2nc(-c3cccc(-c4cccc(NC(=O)C(C)CN(C)C)c4)c3)[nH]c12` (stereo not given), the figure is 100%; as for `COc1cc2nc(NCCc3ccccc3)nc(NCCCc3ccccc3)c2cc1OC`, 100%.
As for `CCOC(=O)c1cc(C(=O)OC)c2ccccn12`, the figure is 97%.
In turn, `CCN(CC)CCNc1ccnc2[nH]c3ccc(Cl)cc3c12` returned an Inhibition of 100%.
`Cc1cccc2nc(-c3ccc(-c4cccc(CNC5CCN(C)CC5)c4)s3)[nH]c12.O=C(O)C(F)(F)F` had an Inhibition of 98%.
Next, `Cn1cncc1-c1cc2c(Nc3ccc(OCc4ccccc4)cc3)ncnc2cn1`: 99%; `CC(=O)Nc1cc(C(=O)Nc2cccc(-c3csc(-c4nc5ccccc5[nH]4)c3)c2)ccc1C`: 94%; `COc1ccc2ncc(F)c([C@H](O)CN3CCC(NCc4ccc5c(c4)NC(=O)CS5)CC3)c2c1.Cl`: 100%.
Next, `COCCCNc1sc(S(=O)(=O)c2ccccc2)nc1S(=O)(=O)c1ccc(C)cc1`: 84%; `COc1ccc2ncc(OC)c(CCN3CC[C@@H](NCc4ccc5c(n4)NC(=O)CS5)[C@H](O)C3)c2n1`: 94%.
Next, `O=C(NCc1cccc2ccccc12)C1CCCN(C(=O)c2ccc(O)c(-c3ccc(Cl)c(Cl)c3)c2)C1` (stereo not given): 92%; `O=C(Nc1cccc(-c2cccc(-c3nc4cc(F)ccc4[nH]3)c2)c1)Nc1ccc2c(c1)OCO2`: 100%.
`CCOc1ccc2c(c1)C(C)(c1ccc3c(c1)C(C)CC(C)(C)N3)CC(C)(C)N2` (stereo not given) showed an Inhibition of 94%.
Next, `CC(C)(CNCc1ccc(C(F)(F)F)cc1)c1nc(-c2ccc(Cl)c(O)c2)c(-c2ccncc2)[nH]1.Cl`: 100%.
Next, `CCN(CC)CCN(CCCc1ccc(-c2ccc(C(F)(F)F)cc2)cc1)C(=O)Cn1c(CCc2cccc(F)c2F)nc(=O)c2c1CCC2.O=C(O)C(O)C(O)C(=O)O`: 92%.
As for `Cc1cc(C(=O)Nc2ccc(OCc3ccccc3)cc2)on1`, the figure is 87%; as for `O=C(Cc1cccnc1)Nc1cccc(-c2cccc(-c3nc4cc(C(F)(F)F)ccc4[nH]3)c2)c1`, 99%.
Regarding `Cc1ccc(O)cc1Nc1ccnc2cc(-c3csc(CNCCN4CCOCC4)n3)ccc12`, the Inhibition turned out to be 100%.
As for `CC(C)(CNC(=O)/C=C/c1ccc(Cl)c(Cl)c1)CNc1cc(=O)c2ccccc2[nH]1`, the figure is 96%; as for `COc1ccc2ccccc2c1CNCCCCCCNCc1c(OC)ccc2ccccc12.Cl`, 100%; as for `O=C(Nc1ccc2c(c1)CCC2)c1nc(N2CCN(c3ccncc3)CC2)ccc1Cl.O=C(O)C(F)(F)F`, 100%.
Next, `Nc1nc(N)c2cc(C#Cc3ccc(-c4ccccc4)cc3)ccc2n1`: 94%.
Next, `O=C(/C=C/c1ccc([N+](=O)[O-])cc1)N1CCC(NS(=O)(=O)c2ccc(Br)cc2)CC1`: 93%; `O=S(=O)(c1ccc(OC(F)(F)F)cc1)C1CC2CCC(C1)N2S(=O)(=O)c1ccc(Cl)c(C(F)(F)F)c1` (stereo not given): 100%; `CCc1nc(N)nc(N)c1CCCOc1ccccc1Cl.Cl`: 92%.
Regarding `Clc1nc2ccccn2c1C=Cc1ccc2ccccc2n1`, the Inhibition was 86%.
Compound `CCOc1ccc(C(=O)Nc2nonc2-c2ccc(OC)c(OC)c2)cc1` came in with an Inhibition of 95%.
As for `Cc1ncc([N+](=O)[O-])n1CCOC(=O)NC(NCC1COc2ccccc2O1)C(Cl)(Cl)Cl` (stereo not given), the figure is 100%.
As for `CC(=O)Nc1cccc(C(=O)Nc2cccc(-c3csc(-c4nc5ccccc5[nH]4)c3)c2)c1`, the figure is 96%.
`CCc1cn(C)c2c(N3CCCC3=O)cc(C(=O)N[C@@H](Cc3ccccc3)[C@H](O)CNC(C)(C)c3cccc(C(F)(F)F)c3)cc12` had an Inhibition of 97%.
As for `CCN(CCCN1CCCCC1)c1cc(C)nc(Nc2ccc(C)cc2)n1.O=C(O)C(F)(F)F`, the figure is 100%; as for `Cl.NCC(=O)Nc1cccc(Nc2nccc(-c3c(-c4cccc(NC(=O)c5ccccc5)c4)nn4ccccc34)n2)c1`, 96%.
As for `NC(=O)c1cccc(CN2Cc3ccccc3OC3(CCN(Cc4c[nH]c5cnccc45)CC3)C2)c1.O=C(O)C(F)(F)F`, the figure is 94%.
As for `CCN(CC)CCOc1ccc(N(Cc2ccc(C(C)(C)C)cc2)C(=O)c2ccc(Cc3ccccc3)cc2)cc1OC.Cl`, the figure is 99%; as for `COC(=O)c1ccccc1N1CCN(CCCCNC(=O)c2ccc(NC(=O)c3cc(Cl)cc(Cl)c3)cc2)CC1`, 100%; as for `COc1ccc(CNCc2ccccc2)cc1-c1cccc(S(=O)(=O)NCCN2CCCC2)c1.O=C(O)C(F)(F)F`, 98%.
For the compound `CC(=O)Nc1ccc(C(=O)Nc2ccc(-c3cccc(-c4nc5cc(C(F)(F)F)ccc5[nH]4)c3)cc2)cn1`, the Inhibition was found to be 100%.
For `CC(C)N1CCC(N(Cc2ccc(-c3ccc(C(F)(F)F)cc3)cc2)C(=O)Cn2c(CCc3cccc(F)c3F)cc(=O)c3ccccc32)CC1.O=C(O)C(O)C(O)C(=O)O`, the Inhibition stood at 99%.
Next, `N=C(N)NN=CC(=O)Nc1ccc(C(F)(F)F)cc1.O=S(=O)(O)O`: 100%.
